Screening results from PubChem BioAssay.
An excerpt weighted towards active compounds, which were near 2.4% of everything screened.
D2 antagonist: D2 dopamine receptor (human) antagonism; HEK293 TREx D2 cells, calcium flux, dopamine EC80; inhibition, % at 10 µM; actives 2% (n = 340,000); in the data active means inhibition above about 30%; inactive means below that, where a call was filed
Target sequence (P14416 whole entry, looked up): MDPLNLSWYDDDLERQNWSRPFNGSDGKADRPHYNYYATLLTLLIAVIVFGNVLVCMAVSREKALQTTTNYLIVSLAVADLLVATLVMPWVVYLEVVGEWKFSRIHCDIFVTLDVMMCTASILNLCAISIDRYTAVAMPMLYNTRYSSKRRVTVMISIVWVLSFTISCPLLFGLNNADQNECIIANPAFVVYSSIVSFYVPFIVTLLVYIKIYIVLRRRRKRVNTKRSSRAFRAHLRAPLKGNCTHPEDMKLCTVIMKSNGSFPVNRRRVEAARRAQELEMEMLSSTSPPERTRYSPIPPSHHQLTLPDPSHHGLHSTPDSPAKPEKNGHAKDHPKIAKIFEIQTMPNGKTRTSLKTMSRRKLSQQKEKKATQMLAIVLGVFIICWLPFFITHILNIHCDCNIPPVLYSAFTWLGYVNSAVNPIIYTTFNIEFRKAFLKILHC
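Inhibition of EC80 dopamine-driven calcium flux, recorded kinetically, defines activity here; cells are a tetracycline-induced HEK293 T-REx line expressing force-coupled D2.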
D2 PAM-1: positive allosteric modulators of human D2 dopamine receptor; P14416; DiscoveRx D2 beta-arrestin cells, luminescence, 90 min; 100% = 57 uM dopamine signal; potentiation, % (test concentration not listed); actives 0.23% (n = 360,000); in the data active means potentiation above about 50%; inconclusive means mostly about 30% to 49%
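D2 cells co-treated with compound plus 50 nM dopamine (EC20) for 90 min at 37 deg C to detect potentiation. Beta-arrestin recruitment was read as enzyme-fragment luminescence after 1 h at ambient temperature. Full response was set by 57 uM dopamine.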
D2 PAM-2: D2 dopamine receptor (human) potentiation; P14416; HEK293 T-REx D2, calcium flux, EC20 dopamine potentiation; actives 0.34% (n = 340,000); potentiation, % at 10 µM;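 active means potentiation over 3 SD above the plate norm, cut at about 30% in these data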
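Using a no-wash calcium dye in inducible, force-coupled HEK293 Trex cells expressing D2, we tracked fluorescence each second for 180 s after compound, then for 180 s after EC20 dopamine to detect augmented signalling.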
D2 ag-1: human D2 receptor agonism in beta-arrestin assay; P14416; DiscoveRx PathHunter D2 beta-arrestin, luminescence, 90 min; 100% = 57 uM dopamine signal; activation, % (no concentration beside the values); actives 0.084% (n = 360,000); in the data active means activation above about 40%; inconclusive means between about 15% and that limit
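Agonist mode: compounds alone added to overnight-plated D2 PathHunter cells for 90 min at 37 C, with 57 uM final dopamine (EC100) defining full response. Beta-arrestin recruitment detected by chemiluminescent reagent, read after 1 h at ambient temperature.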
D2 ag-2: activates the human D2 dopamine receptor; actives 0.53% (n = 340,000); activation, % at 2 µM; HEK293 T-REx D2 cells, calcium flux agonist mode; P14416;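 active means activation over 3 SD above normal in the single-dose calcium agonist read, cut at about 30% in these data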
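Tetracycline-induced HEK293 Trex cells with D2 receptor force-coupled to calcium signaling, plated overnight at 30 C and loaded with no-wash calcium dye. Calcium flux read kinetically for 180 s after compound addition; responses flag agonists.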
Numbers stand for hits; i = inactive; ? = inconclusive; nt = not tested or not shown.

SMILES	D2 antagonist	D2 PAM-1	D2 PAM-2	D2 ag-1	D2 ag-2
O=C1/C(=C/C=C/c2ccco2)SC(=S)N1NS(=O)(=O)c1ccccc1	42	i	i	i	i
Cc1cccc(-c2nc3c4ccccc4nc(N4CCN(c5cccc(Cl)c5)CC4)n3n2)c1	nt	nt	i	nt	nt
COc1ccc(O)c(CN2CCN(CCCc3ccccc3)C(CCO)C2)c1 (stereo unspecified)	74.8	i	i	i	i
CC1CCCN(CCCOc2ccccc2-c2ccccc2)C1 (stereo unspecified)	73	i	i	i	i
CCc1ccc(C2CC(c3ccccc3)Nc3nc(N)nn32)cc1 (stereo unspecified)	i	i	i	i	i
COc1ccccc1N1CCN(Cc2cccc(OC)c2OC)CC1	71.3	i	i	i	i
CCC(C)NC(=O)c1sc2nc(C)c(C(=O)Nc3ccc(C)cc3C)c(-c3ccccc3Cl)c2c1N (stereo unspecified)	nt	nt	i	nt	i
O=Nc1c(O)c2ccccc2c2ccccc12	nt	66.7	nt	i	nt
COc1ccc(NC(=O)c2noc3c2CCCC3)cc1Cl	nt	nt	i	nt	i
CCOc1ccccc1NC(=O)N1CCN(Cc2cc(=O)n3nc(-c4ccc(C)cc4)sc3n2)CC1	nt	nt	i	nt	i
CC(=O)c1ccc2c(c1)C1C=CCC1C(c1ccc(S(=O)(=O)N3CCOCC3)cc1)N2 (stereo unspecified)	i	61	i	i	i
Cc1cc(C)cc(N2CCn3c2nc2c3c(=O)n(Cc3c(F)cccc3Cl)c(=O)n2C)c1	nt	nt	i	nt	i
COc1ccc(CNC(=O)c2cc3c(=O)oc4ccc(C)cc4c3s2)c(OC)c1	nt	nt	i	nt	i
Cc1ccc(S(=O)(=O)N2CCOCC2)cc1NC(=O)CSc1ncccn1	i	i	i	i	i
CCN(c1ccccc1)S(=O)(=O)c1ccc(Cl)c(C(=O)NCC2CCCO2)c1 (stereo unspecified)	i	i	30.8	i	i
Cc1nc(Nc2cccc(O)c2)c2oc3ccccc3c2n1	33	i	i	i	i
Cc1cccn2c(=O)c3cc(C(=O)N4CC(C)CC(C)C4)sc3nc12 (stereo unspecified)	i	i	38	i	i
COc1c(Cl)cc(C(=O)N(Cc2ccc(C)o2)C2CCS(=O)(=O)C2)cc1Cl (stereo unspecified)	nt	nt	i	nt	i
COc1ccc(COc2ccsc2C(=O)Nc2ccc(Cl)cc2)cc1	40	i	i	i	i
O=C(O)CC1(CC(=O)N2CCOCC2)CCCC1	i	i	36	i	i
CCc1nc2nc(C)c(NS(=O)(=O)c3ccc(Br)s3)c(=O)n2[nH]1	i	i	30.6	i	i
O=C1CCCc2c1[nH]c1ccc(CN3CCCCC3)cc21	51	i	i	i	i
CC(=O)c1ccc(NC(=O)CSc2nccn2Cc2ccco2)cc1	nt	nt	i	nt	i
CCN1CCC(NC(=O)Nc2ccccc2C(=O)OC)CC1	i	i	i	i	i
COCCNc1nc(NCc2ccccc2)c2cnn(C)c2n1	nt	i	nt	i	nt
SMILES	D2 antagonist	D2 PAM-1	D2 PAM-2	D2 ag-1	D2 ag-2
CS(=O)(=O)NC1CCN(Cc2ccccc2)CC1	i	i	i	i	i
CC(=O)NS(=O)(=O)c1ccc(NC(=O)c2cc(-c3cccs3)nc3ccccc23)cc1	i	i	i	i	37
Cc1ccc(C(=O)Nc2ccccn2)cc1S(=O)(=O)N1CCOCC1	35	i	i	i	i
COc1cc2c(cc1OC)C(=Cc1ccc(N(C)C)cc1)C=C2	nt	i	nt	i	nt
CCc1ccccc1N1C(=O)N(CC(=O)c2ccc(Cl)cc2)c2ccccc2S1(=O)=O	nt	nt	i	nt	i
COc1cccc(C(=O)NCCc2csc3nc(-c4ccccc4F)nn23)c1OC	nt	nt	i	nt	i
CCC(C)NC(=O)c1ccc(Cn2c(=O)c3cccn3c3cccnc32)cc1 (stereo unspecified)	nt	nt	i	nt	i
Cc1ccc(-c2ccc([C@H]3[C@H]4C=CC[C@@H](C)[C@@H]4C(=O)N3Cc3ccccc3)c(F)c2)cc1	33	i	i	i	i
Cc1ccc([N+](=O)[O-])c(OCCN2CCc3ccccc3C2)c1	88	i	i	i	i
